Hits are enriched below; roughly 17% of the tested compounds scored in any of these assays.
ATXN2 expr inh: ATXN2 expression inhibition | AID 1745845 | 360,000 tested, 0.72% active | HEK-293 ATXN2-luciferase reporter, luminescence, 24 h | Potency, µM (titrated, usually from 57 µM), for the others: at the highest dose activity change, negative = inhibition, actives largely listed as inhibitors; also: % is scaled to controls: 0 for no effect and ±100 for the full control effect; nearly all actives have a fitted effect of over 55% in size
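ATXN2-luciferase reporter cells (luciferase flanked by upstream and downstream ATXN2 gene portions) were treated 24 h at 37 °C with compounds at up to 57 uM. SteadyGlo luminescence gave expression; GF-AFC fluorescence gave viability.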
TGFb SMAD3 inh: TGF-b pathway inhibition | HepG2 CAGA-GFP TGF-b/SMAD3 reporter, GFP fluorescence, 18 h; TGF-beta stimulated, 500 pg/mL final | Potency, µM (titrated, usually from 46.1 µM), for inactives: at the highest dose activity, negative = inhibition, usual class: inhibitors | 410,000 tested, 1.2% active; also: % is scaled to controls: 0 for no effect and ±100 for the full control effect; nearly all actives have a fitted effect of over 65% in size
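TGF-beta reporter screen: HEPG2 CAGA-GFP, 1% FBS, 500 pg/mL TGF-beta final, 18 h; per-cell GFP summed per well; curves fitted and categorized by class.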
DT40 TDP1 no CPT: qHTS for Inhibitors of human tyrosyl-DNA phosphodiesterase 1 (TDP1): qHTS in cells in absence of CPT. DT40 Tdp1-/- hTDP1 cells, no CPT, ATP luminescence, 48 h. Potency, µM (highest dose often 46.2 µM), inactives show at the highest dose activity change, negative = growth inhibition, hits mostly inhibitors. 420,000 tested, 15% active; also: % is scaled to controls: 0 for no effect and ±100 for the full control effect; nearly all actives have a fitted effect of over 55% in size
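DT40 Tdp1-/-;hTDP1 cells, no CPT (DMSO vehicle only), 400 cells/well; compounds pin-transferred; ≥48 hr, 37 °C; CellTiter-Glo 30 min RT dark, luminescence read.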
HepG2 tox: HepG2 cytotoxicity, counter-screen for TGF-b inhibitors; HepG2 CAGA-GFP viability, ATP luminescence, 18 h; Potency, µM (titrated, usually from 46.1 µM), for inactives: at the highest dose activity change, negative = cytotoxicity, most hits filed as cytotoxic; 410,000 tested, 0.76% active
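HepG2 CAGA-GFP cells (1000/well, DMEM with 1% FBS) received compound, then TGF-beta at 500 pg/mL final, and were incubated 18 hours at 37 degrees C. Viability was read by CellTiter-Glo luminescence. Media-only wells were set as complete cell-killing and DMSO as no toxicity.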
TDP1 cell CPT: DT40-hTDP1 cell growth loss with CPT. Potency, µM (doses to about 46.2 µM), for inactives: at the highest dose activity change, negative = growth inhibition, hits mostly inhibitors. 420,000 tested, 12% active. chicken DT40 Tdp1-/-;hTDP1 cells + 20 nM CPT, ATP luminescence, 48 h. AID 686979; also: % is scaled to controls: 0 for no effect and ±100 for the full control effect; nearly all actives have a fitted effect of over 55% in size
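Chicken DT40 Tdp1-/- cells complemented with human TDP1, 400 cells/well, exposed to compounds plus 20 nM camptothecin for at least 48 h at 37 C; viability read as ATP content by CellTiter-Glo luminescence.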
ATXN viability: cell viability loss in ATXN counter-screen | S2 cells (HEK-293 line with an ATXN2-luciferase reporter) viability, CellTiter-Fluor protease fluorescence, 24 h | Potency, µM (top dose mostly 56.7 µM), hits mostly cytotoxic | 400,000 tested, 0.49% active; also: nearly all actives have a fitted effect of over 40% in size
An asterisk follows results filed as active; i = inactive; ? = inconclusive; · = no result shown. Calls follow the shape of the dose curve; as a rule, active = well fitted curve in the direction sought with a large enough effect; inconclusive = small, poorly fitted or top-dose-only effect, or another doubt; inactive = no such curve, though single readings can be large; an effect the other way counts as inactive or inconclusive. Potency is read from the fitted curve at half-maximal effect.

SMILES	ATXN2 expr inh	TGFb SMAD3 inh	DT40 TDP1 no CPT	HepG2 tox	TDP1 cell CPT	ATXN viability
Cc1ccc(Cl)cc1N1CCN(C(=O)C2CCN(S(=O)(=O)c3cccnc3)CC2)CC1	-10.9%	10.6%	4.61µM*	-37.8%	2.91µM*	i
O=C(Nc1nnc(C2=COCCO2)o1)c1ccc(Cl)cc1	-16.3%	21.0%	?	-7.1%	16.4µM*	i
CCOc1cc(CNc2ncnc3nc[nH]c23)ccc1OC	-8.4%	-16.4%	25.9µM*	-21.9%	?	i
O=C(CN(CC1CCCO1)C(=O)CNS(=O)(=O)c1ccc(Cl)cc1)NC1CCCCC1 (configuration not stated)	-11.3%	19.3%	-12.1%	19.4%	-13.7%	i
CCc1nn(CC(=O)NCCCN2CCOCC2)c(=O)c2cc3c(OC)cccc3n12	6.0%	-2.2%	26.8%	2.2%	-13.5%	i
CN(C)c1ccc(C(C[N+](=O)[O-])c2c(N)n(C)c(=O)n(C)c2=O)c(F)c1C#N (configuration not stated)	·	?	2.06µM*	11.2µM*	2.31µM*	·
O=c1[nH]cccc1-c1nc2ccccc2n1Cc1ccccc1F	·	8.8%	29.1µM*	-0.6%	20.6µM*	i
CCC(C)NC(=O)c1ccc2c(=O)n3c(nc2c1)CCCCC3 (configuration not stated)	9.5%	-17.2%	-10.7%	5.2%	17.6%	i
CCc1c(C)nc(N2CCN(c3ccc(F)cc3)CC2)[nH]c1=O	-11.3%	-2.7%	-27.7%	-21.9%	?	i
CCOc1ccc(-c2cc(NC(=O)c3c(F)cccc3F)c(C(=O)O)s2)cc1	-0.2%	-3.4%	20.6µM*	-8.8%	-24.6%	?
Cc1ccc(C(=O)C(C(=O)/C=C/c2ccccc2)=C2SCCCS2)cc1	12.6µM*	-20.4%	4.61µM*	-82.6%	5.8µM*	·
O=C(c1ccc2nc(-c3ccccc3)c(-c3ccccc3)nc2c1)N1CCCCC1	·	-34.1%	16.4µM*	-39.7%	?	·
CCOC(=O)c1c(NC(=O)C2C3CCC(O3)C2C(=O)O)sc2c1CCC(CC)C2 (configuration not stated)	-5.4%	-1.9%	-17.7%	-16.5%	-17.1%	i
CCOc1ccc(CNC(=O)CCS(=O)(=O)c2cc3c(cc2Cl)NC(=O)CO3)cc1OC	7.6%	1.9%	-1.8%	1.1%	9.3%	i
O=C(CSc1ccc(-c2nc3ccccc3[nH]2)cn1)N1CCN(C(=O)c2ccco2)CC1	21.1%	-1.1%	?	-11.6%	23.1µM*	i
CC(/C=N/n1c(-c2ccco2)n[nH]c1=S)=C\c1ccco1	-7.6%	0.0%	4.3%	7.3%	-13.7%	i
COc1ccc(C(C(=O)NC(C)(C)C)n2c(-c3ccc(C(F)(F)F)cc3)nc3ccccc32)cc1 (configuration not stated)	·	·	?	·	16.4µM*	·
CC1(C)CC(=O)c2cnc(N3CCc4ccccc43)nc2C1	106.8%	-8.7%	25.9µM*	-28.7%	?	·
COC(=O)CN1C(=O)C(O)(c2c(C)[nH]c3ccccc23)c2ccccc21 (configuration not stated)	1.6%	?	?	-3.2%	?	i
Cc1ccc(-c2cc(-c3ccccc3Cl)c(C#N)c(N)n2)o1	2.5%	17.2%	?	-13.7%	?	i
CN(CC(=O)Nc1ccc(Cl)cc1)CC(=O)Nc1cc(Cl)ccc1C#N	-17.6%	?	23.1µM*	-27.8%	?	i
COc1ccc(NS(=O)(=O)c2ccc3[nH]c4c(c3c2)CCCC4)c(OC)c1	?	?	20.6µM*	-18.2%	20.6µM*	?
